Common to all, as to experiment: PBM binding z-score (relative to random genomic background probes); higher = stronger binding; sequences stand for … in GC…GCGATTGACAGCGTAGAATGAAGG
Test [1] has as its system FXR:RXRa (NR concentration 270 nM, RXRa partner concentration 90 nM). Put shortly: (§1)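 Random background probes are the reference for binding z-scores. These scores derive from regression-normalized fluorescence on custom Agilent 4×180K protein-binding microarrays incubated 1 h with ligand-free nuclear receptor dimers. Binding was detected with antibodies against each partner (one per run).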

Test [2] relates to LXRa:RXRa (NR concentration 270 nM, RXRa partner concentration 90 nM). In short, it runs like this:
as §1

Test [3] has as its system LXRa homodimer (NR concentration 270 nM). Put shortly:
as §1

Test [4] deals with LXRb:RXRa (NR concentration 270 nM, RXRa partner concentration 90 nM). Put shortly:
as §1

The subject of test [5] is LXRb homodimer (NR concentration 270 nM). In short, it runs like this: as §1
Test [6] concerns PPARa:RXRa (NR concentration 270 nM, RXRa partner concentration 90 nM). In short, it runs like this: as §1
Test [7] concerns PPARg:RXRa (NR concentration 180 nM, RXRa partner concentration 90 nM). In short, it runs like this: as §1
The subject of test [8] is PPARg:RXRa 270nM:90nM, anti-RXR (NR concentration 270 nM, RXRa partner concentration 90 nM). Put shortly: as §1
The subject of test [9] is PPARg:RXRa 30nM:10nM, anti-RXR (NR concentration 30 nM, RXRa partner concentration 10 nM). Put shortly:
as §1

Test [10] concerns PPARg:RXRa 90nM:30nM, anti-RXR (NR concentration 90 nM, RXRa partner concentration 30 nM). In short, it runs like this: as §1
Test [11] has as its system PPARg:RXRa DBDmut IVT, anti-RXR (DBD mutation: RXRa K156A/R161A, NR concentration 270 nM, RXRa partner concentration 90 nM). Put shortly: as §1
Test [12] relates to PPARg:RXRa IVT, anti-PPARg (NR concentration 270 nM, RXRa partner concentration 90 nM). In short, it runs like this: as §1
The subject of test [13] is PPARg DBDmut:RXRa IVT, anti-PPARg (DBD mutation: PPARg1 K132A/R137A, NR concentration 270 nM, RXRa partner concentration 90 nM). Put shortly: as §1
In test [14] the test system is PPARg DBDmut IVT, anti-PPARg (DBD mutation: PPARg1 K132A/R137A, NR concentration 270 nM). Put shortly:
as §1

The test system of test [15] is PPARg homodimer (NR concentration 180 nM). Put shortly: as §1
The test system of test [16] is PXR:RXRa (NR concentration 270 nM, RXRa partner concentration 90 nM). In short, it runs like this: as §1
Test [17] has as its system PXR homodimer (NR concentration 270 nM). In short, it runs like this: as §1
In test [18] the test system is RARa:RXR (NR concentration 270 nM, RXRa partner concentration 90 nM). In short, it runs like this:
as §1

The subject of test [19] is RARa homodimer (NR concentration 270 nM). Put shortly:
as §1

Test [20] deals with RARb:RXRa (NR concentration 270 nM, RXRa partner concentration 90 nM). Put shortly: as §1

Regarding CCTCGGAGGACAGAAGTTCAGAGCTGTCCGCTTT, the PBM binding z-score was -0.0968 in [1]; 0.116 in [2]; -0.259 in test [3]; -0.479 in [4]; -0.948 in test [5]; -0.198 in test [6]. In addition, the PBM binding z-score in test [7] was -0.643; in [8] it was -0.616; in [9] it was -1.24; in test [10] it was -0.788; in test [11], -0.783; in test [12] it was -0.951. For the same sequence, the PBM binding z-score in test [13] is -1.61; in test [14], -1.82; in test [15] it was -0.0548; in test [16] it was 0.556; in test [17] it was -0.104; in [18] it was -0.223. Also, the PBM binding z-score was -0.677 in test [19] and 1.59 in test [20].

CAAACTGGGTCAAGAGGTCAAAGTCCGCTTCCCG: the PBM binding z-score in test [1] came to 6.73; in test [2], 6.26; in test [3] it was 5.68; in [4], 5.53; in [5], 1.32; in test [6] it was 6.47. Moreover, the PBM binding z-score in test [7] is 9.59; in test [8], 8.33; in test [9] it was 7.11; in test [10], 8.47; in test [11] it was 7.83; in [12], 8.28. Moreover, the PBM binding z-score in [13] worked out at 2.26; in test [14], 1.72; in test [15], 5.48; in test [16] it was 6.28; in test [17] it was 2.74; in test [18] it was 7.7. For the same sequence, the PBM binding z-score was determined as 1.96 in test [19] and 5.29 in test [20].

Take TTACCGAGGTGAAGGTCGTTGATCCCTCTGTAGA: the PBM binding z-score in test [1] was 2.23; in [2] it was 2.18; in test [3], -0.314; in test [4], 1.71; in test [5], -0.388; in test [6], 2.95. Moreover, the PBM binding z-score came out at 3.07 in test [7]; 3.81 in [8]; 1.61 in [9]; 3 in test [10]; 1.78 in [11]; 3.4 in [12]. Moreover, the PBM binding z-score in [13] came to 0.416; in [14] it was 0.34; in test [15], 0.505; in test [16] it was 1.72; in test [17], 0.178; in test [18] it was 1.84. The PBM binding z-score is -0.539 in [19] and 2.11 in test [20].

As for CATACAGGGTCAGCTAGGCCACAGTAGGGACGGC, the PBM binding z-score is 4.61 in test [1]; 3.07 in test [2]; -0.102 in test [3]; 2.31 in test [4]; 0.444 in test [5]; 4.29 in test [6]. Besides, the PBM binding z-score is 3.75 in test [7]; 3.32 in [8]; 0.994 in test [9]; 2.01 in test [10]; 1.06 in test [11]; 2.82 in test [12]. The PBM binding z-score in [13] came out at 0.893; in test [14], 0.0227; in [15] it was 2.12; in test [16], 2.51; in test [17], 0.181; in test [18], 3.4. The PBM binding z-score in [19] turned out to be 0.445; in test [20], 4.17.

In the case of CGTCCAAGGTCAAAGGTCAGTTAAGAGATGACGG, the PBM binding z-score amounted to 8.43 in test [1]; 6.95 in test [2]; 4.02 in test [3]; 6.65 in [4]; 2.51 in [5]; 7.44 in [6]. The PBM binding z-score in test [7] is 10.5; in test [8] it was 8.31; in test [9] it was 7.4; in test [10], 9.07; in [11], 3.55; in test [12], 5.71. The PBM binding z-score in [13] was 1.21; in [14] it was -0.205; in test [15], 3.01; in test [16], 6.49; in test [17], 1.86; in test [18] it was 8.28. For the same sequence, the PBM binding z-score in test [19] was 1.38; in test [20] it was 6.2.

Turning to TAGCCGAGGTCATGCGGGCCAGTATAGTGTCGGC, the PBM binding z-score in test [1] amounted to 7.46; in [2], 5.94; in [3], 1.69; in [4], 4.64; in test [5], 1; in test [6] it was 6.24. Moreover, the PBM binding z-score was 6 in test [7]; 6.15 in test [8]; 2.74 in test [9]; 4.56 in [10]; 1.88 in test [11]; 4.29 in test [12]. In addition, the PBM binding z-score in [13] was determined as 1.82; in test [14] it was 0.598; in [15] it was 2.81; in test [16], 5.79; in test [17], 2.14; in test [18], 6.18. For the same sequence, the PBM binding z-score was determined as 0.453 in test [19] and 5.17 in [20].

As to TAGCGTAGGTCATGGGCCAGTATACCACGCGAAC, the PBM binding z-score in test [1] is 4.78; in test [2] it was 3.98; in [3], 0.0742; in test [4], 2.68; in [5], -0.458; in test [6] it was 4.58. Further, the PBM binding z-score came to 3.92 in [7]; 4.08 in test [8]; 1.41 in test [9]; 2.88 in test [10]; 0.846 in [11]; 2.41 in test [12]. Also, the PBM binding z-score in test [13] was -0.196; in test [14] it was 0.0667; in [15], 0.862; in [16] it was 2.19; in test [17], -0.726; in [18] it was 3.4. The figures for the PBM binding z-score in [19] and in test [20] were -0.444 and 3.9, respectively.

The record behind these values is the supplement of paper PMC6555819.
